CYP2C9 act: activators of human CYP2C9; P11712; recombinant CYP2C9, luciferin-H conversion, luminescence; hits give high values; factor 1 = untreated enzyme, 0 = blocked; activation factor at 5 µM; 1.4% of 96,000 active; AID 1024;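 active = activation factor of 2 or more for CYP2C9 at a 5 µM dose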;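 note: 0 = sulfaphenazole-blocked wells and 1 = vehicle-only wells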
CYP2C9 inh: inhibitors of human CYP2C9; P11712; CYP2C9 Supersomes, luciferin-H conversion, luminescence; inhibition, % at 5 µM; 20% of 96,000 active; AID 777;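 active = blocking of liver enzyme CYP2C9 beyond about 50% at 5 µM, limit read from the data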
CYP2C19 activ: cytochrome P450 2C19 (human) activation. P33261. recombinant CYP2C19, luciferin-H EGE luminescence; hits give high values; 0 = fully inhibited enzyme, 1 = untreated enzyme. activation factor at 5 µM. 96,000 tested, under 10 active;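 active = activation factor of at least 2 at 5 µM in the primary screen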;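 note: 0 = wells with 2.5 mM tranylcypromine and 1 = vehicle-only wells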
Target sequence (P33261 whole entry, looked up): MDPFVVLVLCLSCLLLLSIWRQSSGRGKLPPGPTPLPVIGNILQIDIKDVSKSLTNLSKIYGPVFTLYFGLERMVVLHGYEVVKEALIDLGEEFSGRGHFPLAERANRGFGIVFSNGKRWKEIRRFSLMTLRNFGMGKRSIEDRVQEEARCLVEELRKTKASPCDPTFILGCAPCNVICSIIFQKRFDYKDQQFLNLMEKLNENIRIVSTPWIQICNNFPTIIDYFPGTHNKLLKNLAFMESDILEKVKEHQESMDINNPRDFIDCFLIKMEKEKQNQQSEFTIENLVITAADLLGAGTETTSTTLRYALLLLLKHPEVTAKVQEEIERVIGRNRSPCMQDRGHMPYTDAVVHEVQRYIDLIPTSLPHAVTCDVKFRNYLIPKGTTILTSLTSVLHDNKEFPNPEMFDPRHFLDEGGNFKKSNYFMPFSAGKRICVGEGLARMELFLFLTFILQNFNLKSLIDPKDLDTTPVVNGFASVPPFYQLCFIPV
CYP2C19 inh: human CYP2C19 inhibition | P33261 | CYP2C19 Supersomes, luciferin-H EGE luminescence, 30 min | inhibition, % at 5 µM | 21% of 96,000 active | AID 778;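 active = CYP2C19 inhibition above a set limit at 5 µM in the primary screen, cut at about 50% in these data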;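 note: plate controls were negative control wells for no effect and 2.5 mM tranylcypromine positive control for full effect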
Measles CPE: protection of cells from measles virus | Measles virus-infected cells, CPE protection, absorbance | protection (pct of control), % at 4 µM | 1.5% of 140,000 active | AID 841; in the data active = protection mostly above about 24%, no sharp cut-off; inactive = mostly below about 26%
Starred values were filed as active, the others as inactive; x = no result given. A selection: hits, their analogues and other compounds. The true share with any hit is near 22%.

SMILES	CYP2C9 act	CYP2C9 inh	CYP2C19 activ	CYP2C19 inh	Measles CPE
Fc1ccc(-c2cc(C(F)(F)F)nc(NCc3cccs3)n2)cc1	x	x	x	x	7
CCn1c(C)nc2cc(C(=O)NNS(=O)(=O)c3c(C)c(C)cc(C)c3C)ccc21	1	-2	0.5	55*	18
COc1ccc(S(=O)(=O)N2CCSC2)cc1C	x	x	x	x	3
CCN(C#N)c1nc(N(C)C)nc(N(C)C)n1	1.5	-53	1.1	-8	19
O=C(COc1ccc(Br)cc1)c1ccc2c(c1)CCCC2	1.6	-62	0.5	52*	51
Cc1cc2n(n1)C(c1ccc3c(c1)OCO3)Nc1ccccc1-2 (centres undefined)	0.3	70*	0.1	88*	3
O=c1c2ccsc2ncn1Cc1cccc(C(F)(F)F)c1	0.5	53*	0.6	35	17
COc1ccc(OC)c(C2C(C#N)=C(N)Oc3c2c(C)nn3-c2cccc(Cl)c2)c1 (centres undefined)	0	98*	0.2	83*	3
CCCOc1ccc(/C=N/NC(=O)C2CCCN2S(=O)(=O)c2ccc(Cl)cc2)cc1 (centres undefined)	0.6	41	0.7	26	23
CCc1nnc(NC(=O)Cn2nnc(-c3ccccc3F)n2)s1	0.3	66*	0.9	11	12
O=C(CN1CCN(c2ncccn2)CC1)NCCC1=CCCCC1	0.1	94*	0.5	54*	8
Cc1ccc(S(=O)(=O)N2CCN(S(=O)(=O)c3ccc(C)cc3)C3OCCOC32)cc1 (centres undefined)	1	-2	1.1	-14	11
Cc1nn(C)c(C)c1S(=O)(=O)N(CC(=O)NCCN1CCOCC1)c1ccc(C(C)C)cc1	x	x	x	x	9
CCOC(=O)c1c(N)ssc1=S	0.3	66*	0.7	26	34
CC1(Br)C2CCCC1C2S(=O)(=O)c1ccccc1 (centres undefined)	x	x	x	x	5
COc1ccc(OC)c(C2CC(=O)N3CN(c4cccc(Cl)c4C)CSC3=C2C#N)c1 (centres undefined)	0	97*	0.7	31	x
O=C(NCCCn1ccnc1)Nc1ccc(Cl)cc1	0	98*	0	97*	12
Cc1[nH]c2ccccc2c1Cc1n[nH]c(=S)n1C	x	x	x	x	8
CCn1c(C)nc2cc(C(=O)OC(C(F)(F)C(F)F)C(F)(F)C(F)F)ccc21	0.5	54*	0.5	48	19
O=C(O)C1C2C=CC(C3CC23)C1C(=O)N1CCc2ccccc21 (centres undefined)	1.1	-8	1.2	-17	11
COc1cc2c(cc1OC)CN(C(=O)CC1CC3CCC1C3)CC2 (centres undefined)	0.9	10	0.8	20	3
O=C(c1ccccc1)c1ncc(C(F)(F)F)cc1Cl	1.1	-9	0.4	65*	12
CCOC(=O)CSc1nc(N)c(C(=O)Nc2ccc(N(C)C)cc2)s1	0.5	47	0.3	65*	19
CC1Cc2ccccc2N1Cc1nc2cc(Cl)ccc2c(=O)[nH]1 (centres undefined)	0.2	80*	0.4	57*	4
Cc1cc(NC(=O)C2CC(=O)N(c3ccccc3)C2)no1 (centres undefined)	x	x	x	x	9
SMILES	CYP2C9 act	CYP2C9 inh	CYP2C19 activ	CYP2C19 inh	Measles CPE
COC(=O)/C(=C\Nc1ccccc1N)c1ncc(C(F)(F)F)cc1Cl	0.9	8	0.7	32	7
Cc1cccc(-n2c(CCCN3C(=O)c4ccccc4C3=O)nc3ccccc3c2=O)n1	0.6	39	0.5	52*	6
COc1c(F)c(F)c(C(=O)Nc2ccc(N3CCN(C(C)=O)CC3)c(Cl)c2)c(F)c1F	0.3	66*	0.6	38	20
O=C(COc1cccc2ccccc12)N1c2ccccc2CCc2ccccc21	0.2	84*	0.2	76*	7
O=C(CSCc1cccc(CSCC(=O)Nc2ccc3ccccc3c2)n1)Nc1ccc2ccccc2c1	0	99*	0.2	81*	17
O=C(O)C1CCCN1C(=O)c1cccs1 (centres undefined)	x	x	x	x	16
CC1CN(C2CCCCC2)c2nc3c(c(=O)[nH]c(=O)n3C)n2C1 (centres undefined)	0.4	56*	0.9	7	5
Cc1ccsc1/C=N/NC(=O)CSCc1ccc(Cl)cc1	0.8	22	0.5	51*	7
Clc1ccc(OCCCN2CCCC2)cc1Cl	x	x	x	x	3
COc1ccc(NC(=O)Cn2c(=O)sc3ccccc32)cc1	0.8	17	0.5	46	10
COC(=O)c1cn(CCOc2ccccc2OC)c2ccccc12	x	x	x	x	26
Cc1ccc(CN2CCN(C(=O)c3ccco3)CC2)cc1	x	x	x	x	2
